PubChem BioAssay AID463173 (ICCB-Longwood Screening Facility, Harvard Medical School, 2010)
About 1,700 (3.3%) of roughly 52,000 compounds were called active. What follows is part of a selection rich in actives, with near analogues and random picks from the rest. Values without a mark were called inactive. No stated cut-off is given here; in the data, active means survival mostly below about 52% (no sharp cut-off); inactive means mostly above about 56%.

Tested on: Wild type
Experiment: growth inhibition of S. aureus wild type versus tarO mutant, primary screen, teichoic acid synthesis inhibitors, RN4220, OD600 (AID 463173)
Conditions: S. aureus RN4220 wild type/DeltatarO growth, OD600, 18 h, stronger effect = lower value, screened at 18.75 µg/mL (by protocol)

Q: With CC(Sc1nc(-c2ccccc2)cc(C(F)(F)F)n1)C(=O)N1CCCC1 (stereo not given) as the molecule, how does the survival read?
A: Its survival is 105%.

Q: With CCC1CCCCN1C(=O)CSc1nc(-c2ccc(OC)cc2)cc(C(F)(F)F)n1 (stereo not given) as the molecule, how does the survival read?
A: The survival was -6% (active).

Q: With CC(Oc1ccc(F)cc1)C(=O)N1CCC(c2nc3ccccc3s2)CC1 (stereo not given) as the molecule, how does the survival read?
A: The survival was 80%.

Q: With Cc1ccc(C2c3[nH]c4ccccc4c3CCN2C(=O)c2ccc(N(C)C)cc2)cc1 (stereo not given) as the molecule, how does the survival read?
A: Its survival is 68%.

Q: For CC(C)Oc1ccc(CNC(=O)C2CCN(Cc3cc4ccccc4n3Cc3ccccc3)CC2)cc1, which survival is on record?
A: Its survival is 93%.

Q: Which survival does the source give for COc1ccc(C2C(C(=O)Nc3ccc(C)cc3C)=C(C)Nc3nc4ccccc4n32)c(OC)c1 (stereo not given) here?
A: The survival was 65%.

Q: Which survival does the source give for COc1ccccc1C(=O)Nc1ccc2nc(SCC(=O)N(C)c3ccccc3)sc2c1 here?
A: The survival was 84%.

Q: How did the survival turn out when CCOc1ccc(OCC)c(NS(=O)(=O)c2ccc3[nH]c(=O)ccc3c2)c1 was run?
A: The survival was 0% (active).

Q: For CCOc1ccc2nc(NCCCNC(=O)C3CCCO3)c(C#N)cc2c1 (stereo not given), which survival is on record?
A: The survival was 105%.

Q: Which survival does the source give for O=C(Nc1ccc(Cl)cc1)C1CCN(S(=O)(=O)c2ccc(Br)s2)CC1 here?
A: Its survival is 60%.

Q: O=C(CSCc1ccccc1Cl)N/N=C/c1ccc(O)cc1O was tested. Which survival did it give?
A: The survival was 122%.

Q: For CCN1C(=O)c2ccccc2S(=O)c2ccc(C(=O)N3CCN(c4ccccc4)CC3)cc21 (stereo not given), which survival is on record?
A: Its survival is 83%.

Q: How did the survival turn out when CCc1ccc(NCc2cc3cc4c(cc3n(CC(=O)Nc3ccc(C)cc3)c2=O)OCO4)cc1 was run?
A: Its survival is 113%.

Q: With COc1ccccc1-c1c(C)nn2c(-c3ccccc3)cc(-c3ccccc3)nc12 as the molecule, how does the survival read?
A: Its survival is 77%.

Q: With O=C(c1ccc(F)cc1)N1c2ncnn2C2(CCCCC2)[C@@H]2CCCC[C@@H]21 as the molecule, how does the survival read?
A: Its survival is 82%.

Q: Cc1ccc(OCCn2c(CNc3cccc(C)c3)nc3ccccc32)cc1 was tested. Which survival did it give?
A: Its survival is -21% (active).

Q: Cc1ccc(Cl)cc1-n1c(=O)c2sc3ccccc3c2n(Cc2ccccc2)c1=O was tested. Which survival did it give?
A: The survival was 77%.

Q: For O=C(NCC1CCN(Cc2cccc(Cl)c2)CC1)Nc1ccc(F)c(Cl)c1, which survival is on record?
A: Its survival is 14% (active).

Q: CCCCn1c(NCc2ccc(N(C)C)cc2)nc2ccccc21 was tested. Which survival did it give?
A: Its survival is 70%.

Q: With Cc1ccc(-n2nc(C)c3c(C(=O)NCc4ccccc4)cc(C4CC4)nc32)cc1 as the molecule, how does the survival read?
A: The survival was 82%.

Q: CC(C)(C)OC(=O)N1CCC(c2c(C(=O)N3CCN(c4ncccn4)CC3)cnn2-c2cccc(F)c2)CC1 was tested. Which survival did it give?
A: The survival was 134%.

Q: How did the survival turn out when COC(=O)c1ccc(NC(=O)CC2C(=O)N(c3ccc(F)cc3)C(=O)N2Cc2ccc(OC)cc2)cc1 (stereo not given) was run?
A: The survival was 131%.

Q: With Cc1ccc(Sc2ccc(N3CCCC(C(=O)Nc4ccc(F)cc4)C3)nn2)cc1 (stereo not given) as the molecule, how does the survival read?
A: The survival was 60%.

Q: How did the survival turn out when Cc1ccccc1Nc1c(-c2ccncc2)nc2ccc(Cl)cn12 was run?
A: The survival was 128%.

Q: COc1cccc(Cc2nc3ccccc3nc2SCC(=O)Nc2cccc(C)c2)c1 was tested. Which survival did it give?
A: The survival was 128%.

Q: With CCOc1ccc(CCNC(=O)Cn2nnc(-c3ccccc3)n2)cc1OCC as the molecule, how does the survival read?
A: Its survival is 98%.

Q: With CCc1ccc(NC(=O)c2ccc(CN3CC(=O)N4CCCCC4C3=O)cc2)cc1 (stereo not given) as the molecule, how does the survival read?
A: The survival was 87%.

Q: For Nc1ncc(S(=O)(=O)Nc2ccc(F)cc2F)cn1, which survival is on record?
A: Its survival is 82%.

Q: COc1ccc(-c2nc(SCC(=O)N3CCN(c4ccc(F)cc4)CC3)n[nH]2)cc1 was tested. Which survival did it give?
A: Its survival is 85%.

Q: Which survival does the source give for Cc1cc(OCC(=O)Nc2cc(-c3nc4ncccc4o3)ccc2C)ccc1Cl here?
A: Its survival is 88%.

Q: How did the survival turn out when Cc1ccccc1CSc1nc2ccsc2c(=O)n1CCC(C)C was run?
A: Its survival is 74%.

Q: With COc1cccc(CNS(=O)(=O)c2cnc(N)nc2)c1 as the molecule, how does the survival read?
A: Its survival is 57%.

Q: How did the survival turn out when CCCn1cnc2cc(NCc3ccc(OC)cc3OC)ccc21 was run?
A: Its survival is 63%.

Q: N#C/C(=C\c1ccc(-c2ccccc2C(=O)O)o1)c1nc2ccccc2[nH]1 was tested. Which survival did it give?
A: Its survival is 84%.

Q: How did the survival turn out when Cc1ccc(C)c(NC(=O)CCNS(=O)(=O)c2ccc3c(c2)CCCC(=O)N3)c1 was run?
A: The survival was -6% (active).

Q: COc1ccc(OC)c(NC(=O)CCCOc2cc(=O)n(C)c3ccccc23)c1 was tested. Which survival did it give?
A: The survival was 64%.

Q: Which survival does the source give for CC(C)CCOc1ccccc1Cn1c(=O)sc2ccccc21 here?
A: Its survival is -1% (active).

Q: With COc1ccc(-c2cc(C(F)(F)F)nc(NCCc3ccccc3)n2)cc1OC as the molecule, how does the survival read?
A: The survival was 81%.

Q: How did the survival turn out when Cc1cccc(NC(=O)c2sc3cccc(Cl)c3c2Cl)c1 was run?
A: Its survival is 6% (active).

Q: Which survival does the source give for CN(C)CCCN(C(=O)c1ccc(Br)s1)c1nc2ccc(F)cc2s1 here?
A: The survival was -6% (active).

Q: How did the survival turn out when COc1cccc(C(=O)Nc2ccc(C(=O)OCc3cc(=O)n4nc(C5CC5)sc4n3)cc2)c1 was run?
A: The survival was 63%.

Q: With COc1ccc(-c2noc(CN(C(=O)C(C)Oc3ccc(C)cc3)C(C)C)n2)cc1 (stereo not given) as the molecule, how does the survival read?
A: Its survival is 77%.

Q: Which survival does the source give for COc1ccc(-n2ncc3c(NC(C)(C)CO)ncnc32)cc1 here?
A: Its survival is 59%.

Q: With CCC(C)NC(=O)c1cc2n(n1)CCCN(Cc1ccc(C)cc1)C2=O (stereo not given) as the molecule, how does the survival read?
A: The survival was 88%.

Q: Which survival does the source give for Cc1nn(S(=O)(=O)c2ccc(F)cc2)c(C)c1S(=O)(=O)N1CCC(C)CC1 here?
A: Its survival is -3% (active).
